Source: the supplement of paper PMC10849652
About 7,900 targets were measured; listed, in parts, are those with a hit and a random draw of the rest. About 0.6% of all pairs of compound and target were hits.

Compound: Cc1ncc(-c2ccnc(Nc3ccc(S(C)(=O)=O)cc3)n2)n1C(C)C
Experiment: log2 fold change, soluble protein after heating vs DMSO (PISA); higher = thermal stabilisation; K562 cells, 10 uM, 30 min; active = over 0.2 and 3.5 SD of the protein, either way, in both replicates (recomputed)
Outline: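 Quantification of soluble protein used TMTpro 16plex LC-MS/MS, with channel sums equalised. Samples were the supernatant after 21,000xg for 90 min of pooled aliquots from K562 cells (2×10^6 cells/mL) treated with 10 μM compound for 30 min, heated for 3 min over 48°C-58°C, and extracted in PBS with 0.5% NP-40 at 4°C. Values, from duplicates, describe thermal stability against control samples on a log2 fold-change scale.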

UniProt O75882, sequence (O75882 whole entry, looked up): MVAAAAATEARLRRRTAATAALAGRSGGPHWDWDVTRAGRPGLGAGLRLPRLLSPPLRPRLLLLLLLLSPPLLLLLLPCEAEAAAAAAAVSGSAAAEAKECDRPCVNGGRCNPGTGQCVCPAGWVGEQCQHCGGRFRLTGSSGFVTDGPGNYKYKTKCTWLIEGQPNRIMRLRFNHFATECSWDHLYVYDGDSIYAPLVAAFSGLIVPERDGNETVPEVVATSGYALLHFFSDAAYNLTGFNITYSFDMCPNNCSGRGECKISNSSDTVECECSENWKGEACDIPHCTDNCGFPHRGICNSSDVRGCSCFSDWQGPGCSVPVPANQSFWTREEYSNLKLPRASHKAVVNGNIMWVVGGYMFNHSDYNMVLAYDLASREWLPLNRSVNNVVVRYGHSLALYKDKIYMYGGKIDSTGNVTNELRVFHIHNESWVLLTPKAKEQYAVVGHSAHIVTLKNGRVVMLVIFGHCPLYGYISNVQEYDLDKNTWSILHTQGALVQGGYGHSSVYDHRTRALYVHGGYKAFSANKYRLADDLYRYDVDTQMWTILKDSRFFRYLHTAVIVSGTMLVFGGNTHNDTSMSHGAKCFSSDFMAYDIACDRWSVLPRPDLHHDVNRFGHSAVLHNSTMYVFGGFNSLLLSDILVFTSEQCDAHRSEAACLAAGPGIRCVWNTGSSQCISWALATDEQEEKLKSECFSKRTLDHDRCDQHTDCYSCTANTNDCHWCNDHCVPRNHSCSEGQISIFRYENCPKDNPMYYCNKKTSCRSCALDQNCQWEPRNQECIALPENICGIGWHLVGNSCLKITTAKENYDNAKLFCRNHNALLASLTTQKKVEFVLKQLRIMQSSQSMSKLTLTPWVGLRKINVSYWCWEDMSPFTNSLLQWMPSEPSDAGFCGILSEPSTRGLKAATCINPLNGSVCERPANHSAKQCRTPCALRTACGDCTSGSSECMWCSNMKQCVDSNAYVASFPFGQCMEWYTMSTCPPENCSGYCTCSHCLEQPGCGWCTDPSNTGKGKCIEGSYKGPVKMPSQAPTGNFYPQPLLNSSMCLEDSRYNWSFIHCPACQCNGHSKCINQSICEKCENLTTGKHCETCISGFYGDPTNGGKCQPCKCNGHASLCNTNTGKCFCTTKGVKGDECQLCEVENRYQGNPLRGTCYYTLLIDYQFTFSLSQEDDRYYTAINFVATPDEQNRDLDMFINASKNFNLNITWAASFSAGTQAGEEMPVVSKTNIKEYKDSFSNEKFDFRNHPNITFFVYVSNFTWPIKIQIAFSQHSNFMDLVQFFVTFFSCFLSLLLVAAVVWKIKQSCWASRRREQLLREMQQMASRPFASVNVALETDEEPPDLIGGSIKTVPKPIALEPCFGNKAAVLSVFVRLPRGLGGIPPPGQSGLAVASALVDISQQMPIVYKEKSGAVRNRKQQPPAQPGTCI
UniProt Q9UKU0, sequence (Q9UKU0 whole entry, looked up): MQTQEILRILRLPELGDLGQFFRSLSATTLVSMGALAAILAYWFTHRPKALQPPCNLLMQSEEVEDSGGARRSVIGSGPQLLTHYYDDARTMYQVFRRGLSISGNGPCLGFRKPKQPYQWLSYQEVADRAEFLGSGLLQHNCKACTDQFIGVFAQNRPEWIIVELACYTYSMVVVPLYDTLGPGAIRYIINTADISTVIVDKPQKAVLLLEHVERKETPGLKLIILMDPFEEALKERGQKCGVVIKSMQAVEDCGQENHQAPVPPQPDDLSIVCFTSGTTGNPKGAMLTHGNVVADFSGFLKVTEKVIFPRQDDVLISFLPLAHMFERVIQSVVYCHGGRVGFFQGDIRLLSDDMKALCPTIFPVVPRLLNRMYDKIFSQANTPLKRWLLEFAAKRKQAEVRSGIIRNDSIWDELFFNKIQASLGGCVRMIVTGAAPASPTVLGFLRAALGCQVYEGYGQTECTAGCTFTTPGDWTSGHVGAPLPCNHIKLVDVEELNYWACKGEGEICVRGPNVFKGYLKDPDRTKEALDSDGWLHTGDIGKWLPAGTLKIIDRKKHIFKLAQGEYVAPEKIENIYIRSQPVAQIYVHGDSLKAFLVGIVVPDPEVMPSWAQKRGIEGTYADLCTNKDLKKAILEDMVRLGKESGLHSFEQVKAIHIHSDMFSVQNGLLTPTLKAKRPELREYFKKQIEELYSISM
UniProt O00244, sequence (O00244 whole entry, looked up): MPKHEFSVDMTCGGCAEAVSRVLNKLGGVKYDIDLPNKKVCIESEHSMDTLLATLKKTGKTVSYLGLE
UniProt Q96F25, sequence (Q96F25 whole entry, looked up): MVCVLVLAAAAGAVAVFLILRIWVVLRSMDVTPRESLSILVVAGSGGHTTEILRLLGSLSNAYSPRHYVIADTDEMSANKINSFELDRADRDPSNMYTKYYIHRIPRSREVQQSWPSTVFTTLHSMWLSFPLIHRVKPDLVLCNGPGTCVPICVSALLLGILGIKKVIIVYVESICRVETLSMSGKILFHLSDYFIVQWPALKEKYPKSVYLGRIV
UniProt P54252, sequence (P54252 whole entry, looked up): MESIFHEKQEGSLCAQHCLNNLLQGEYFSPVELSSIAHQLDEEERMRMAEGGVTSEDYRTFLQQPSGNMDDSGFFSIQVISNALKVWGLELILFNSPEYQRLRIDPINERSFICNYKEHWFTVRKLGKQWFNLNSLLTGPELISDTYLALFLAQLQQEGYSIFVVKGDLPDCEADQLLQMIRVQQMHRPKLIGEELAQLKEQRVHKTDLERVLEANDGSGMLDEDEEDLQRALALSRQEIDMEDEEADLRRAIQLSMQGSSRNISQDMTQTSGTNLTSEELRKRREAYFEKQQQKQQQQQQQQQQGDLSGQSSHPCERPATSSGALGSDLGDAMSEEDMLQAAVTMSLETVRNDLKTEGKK
UniProt P02749, sequence (P02749 whole entry, looked up): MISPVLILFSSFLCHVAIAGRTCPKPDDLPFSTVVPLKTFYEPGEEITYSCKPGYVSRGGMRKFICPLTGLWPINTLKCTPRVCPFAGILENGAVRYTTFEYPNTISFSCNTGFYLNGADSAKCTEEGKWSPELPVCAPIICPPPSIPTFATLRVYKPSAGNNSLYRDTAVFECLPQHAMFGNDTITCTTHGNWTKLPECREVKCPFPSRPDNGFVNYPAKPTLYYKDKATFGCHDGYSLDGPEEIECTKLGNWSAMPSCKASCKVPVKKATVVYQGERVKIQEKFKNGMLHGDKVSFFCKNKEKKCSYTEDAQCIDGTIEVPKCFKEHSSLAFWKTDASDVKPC
UniProt Q96G97, sequence (Q96G97 whole entry, looked up): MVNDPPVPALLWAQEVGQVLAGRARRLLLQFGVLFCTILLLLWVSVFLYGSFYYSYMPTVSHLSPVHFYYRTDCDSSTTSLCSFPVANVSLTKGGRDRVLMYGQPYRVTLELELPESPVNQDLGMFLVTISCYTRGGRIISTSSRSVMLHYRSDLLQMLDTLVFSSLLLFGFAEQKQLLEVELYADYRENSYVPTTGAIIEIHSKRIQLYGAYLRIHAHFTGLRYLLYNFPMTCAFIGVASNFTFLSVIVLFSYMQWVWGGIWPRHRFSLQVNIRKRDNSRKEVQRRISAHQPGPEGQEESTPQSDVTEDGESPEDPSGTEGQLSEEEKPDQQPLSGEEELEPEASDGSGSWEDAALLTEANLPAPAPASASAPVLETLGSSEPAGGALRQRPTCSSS
UniProt Q96CW1, sequence (Q96CW1 whole entry, looked up): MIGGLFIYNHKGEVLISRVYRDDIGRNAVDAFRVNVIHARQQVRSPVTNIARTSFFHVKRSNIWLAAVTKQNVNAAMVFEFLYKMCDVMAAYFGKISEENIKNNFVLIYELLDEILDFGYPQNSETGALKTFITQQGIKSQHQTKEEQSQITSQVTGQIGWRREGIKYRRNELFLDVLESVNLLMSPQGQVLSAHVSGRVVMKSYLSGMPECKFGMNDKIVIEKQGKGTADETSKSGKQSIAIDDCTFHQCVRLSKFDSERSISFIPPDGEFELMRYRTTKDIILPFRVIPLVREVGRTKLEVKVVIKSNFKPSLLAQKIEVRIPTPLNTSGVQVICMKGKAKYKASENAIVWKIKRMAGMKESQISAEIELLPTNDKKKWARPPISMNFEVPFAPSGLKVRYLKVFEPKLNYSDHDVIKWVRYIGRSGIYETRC
UniProt P54922, sequence (P54922 whole entry, looked up): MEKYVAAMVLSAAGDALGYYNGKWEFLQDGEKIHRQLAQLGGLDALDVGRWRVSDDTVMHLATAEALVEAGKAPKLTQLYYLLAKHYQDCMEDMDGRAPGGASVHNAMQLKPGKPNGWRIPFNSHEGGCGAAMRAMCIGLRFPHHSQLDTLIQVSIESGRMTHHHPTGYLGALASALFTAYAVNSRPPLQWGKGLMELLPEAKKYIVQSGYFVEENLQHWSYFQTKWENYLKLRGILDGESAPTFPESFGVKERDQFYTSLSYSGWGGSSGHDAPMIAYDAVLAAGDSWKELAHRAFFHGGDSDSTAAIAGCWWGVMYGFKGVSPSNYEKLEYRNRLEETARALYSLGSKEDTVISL
UniProt Q9NWX5, sequence (Q9NWX5 whole entry, looked up): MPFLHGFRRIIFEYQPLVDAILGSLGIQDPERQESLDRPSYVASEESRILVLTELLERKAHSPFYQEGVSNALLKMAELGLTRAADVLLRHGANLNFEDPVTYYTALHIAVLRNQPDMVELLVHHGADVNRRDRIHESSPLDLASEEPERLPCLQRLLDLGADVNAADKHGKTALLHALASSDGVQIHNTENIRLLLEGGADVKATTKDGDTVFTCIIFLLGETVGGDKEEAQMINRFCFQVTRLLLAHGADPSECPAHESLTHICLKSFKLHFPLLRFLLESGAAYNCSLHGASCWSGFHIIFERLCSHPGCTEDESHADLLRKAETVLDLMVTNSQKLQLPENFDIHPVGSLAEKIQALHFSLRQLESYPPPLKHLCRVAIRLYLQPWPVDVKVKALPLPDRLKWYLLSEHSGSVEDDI
UniProt P24666, sequence (P24666 whole entry, looked up): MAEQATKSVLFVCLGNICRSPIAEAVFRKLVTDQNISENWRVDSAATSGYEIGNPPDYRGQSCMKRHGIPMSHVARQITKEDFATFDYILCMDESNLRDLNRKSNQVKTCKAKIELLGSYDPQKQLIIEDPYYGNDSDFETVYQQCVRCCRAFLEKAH

log2 fold change, inactive:
BSCL2 isoform 4 (UniProt Q96G97) 0.116
ARL3 (UniProt P36405) -0.003
ABCA4 (UniProt P78363) 0.045
ALG14 (UniProt Q96F25) -0.033
AFDN isoform 5 (UniProt P55196) -0.06
AP2M1 (UniProt Q96CW1) -0.02
ASB6 (UniProt Q9NWX5) -0.07
ATOX1 (UniProt O00244) -0.009
ADPRH (UniProt P54922) -0.161
ADAMTS5 (UniProt Q9UNA0) -0.079
AASDH (UniProt Q4L235) 0.173
ATP7B (UniProt P35670) 0.087
ATRN (UniProt O75882) 0
BRD3 (UniProt Q15059) -0.138
ACP1 (UniProt P24666) -0.01
BRIP1 (UniProt Q9BX63) -0.071
ATXN3 isoform 1 (UniProt P54252) -0.021
ARRDC1 (UniProt Q8N5I2) 0.079
ACTBL2 (UniProt Q562R1) -0.051
ADAM15 (UniProt Q13444) 0.079
AIP (UniProt O00170) 0.056
ARHGAP25 isoform 4 (UniProt P42331) 0.078
ABHD11 (UniProt Q8NFV4) 0.083
ATF1 (UniProt P18846) 0.064
ARFIP1 isoform 2 (UniProt P53367) -0.013
ACSL6 isoform 1 (UniProt Q9UKU0) -0.025
ARGLU1 (UniProt Q9NWB6) -0.027
BCLAF1 (UniProt Q9NYF8) -0.14
B4GALNT1 (UniProt Q00973) -0.125
ARFGAP1 (UniProt Q8N6T3) -0.004
ANK2 (UniProt Q01484) -0.042
ACTR1B (UniProt P42025) 0.083
AMD1 (UniProt P17707) -0.037
APOH (UniProt P02749) 0.392
APH1A (UniProt Q96BI3) 0.028
AUP1 (UniProt Q9Y679) 0.018
